Experimental data published in PubChem BioAssay (NCI).
Compounds without any hit were thinned out: in the full panel of roughly 83,000, 20% have a hit.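 96-well plates, one dose, 48 hours. Percent growth reported; active if below 10.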 A number with no mark means an inactive call. Active and inactive are the calls of the source.

test system: HOP-92 NSCLC; experiment: NCI-60 one-dose screen, 48 h (100 = growth as untreated, 0 = no growth, -100 = all killed); conditions: 10 µM unless noted
Method: Growth inhibition of the HOP-92 human Non-Small Cell Lung tumor cell line is measured as a screen for anti-cancer activity. Cells are grown in 96 well plates and exposed to the test compound for 48 hours. Compounds are tested at a single concentration, which is 10^-5 M for most compounds. The reported endpoint is percent growth (GI% or GIPRCNT), where numbers from 0 - 100% represent growth inhibition, and numbers from -100% - 0 represent cell death. For example, a value of 40 represents 60% growth inhibition. A value of 0 means no net growth occurred over the course of the experiment. A value of -40 indicates 40% of cells at the beginning of the experiment died by the end of the experiment. A value of -100 means all cells are dead at the end of the experiment.
NCI-60 Human Tumor Cell Lines Screen was performed using the standard one-dose NCI protocol, which is described in more detail at https://dtp.cancer.gov/discovery_development/nci-60/default.htm.
Compounds with GIPRCNT values below 10 were considered active. Activity score was based on GIPRCNT using the following formula: […]
Score is 0 for GIPRCNT values of 100 or above, 50 for GIPRCNT values of 0, and 100 for GIPRCNT values of -100.

In order of falling growth:
1. C[C@H](CCC[C@H](C)OS(=O)(=O)c1ccccc1)OS(=O)(=O)c1ccccc1  131%
2. CC(C)N1CC(=O)N2CSCC2C1=O (stereo not given)  126%
3. CCOC(=O)c1ccc(C(C)(C)C)cc1  117%
4. COC(=O)C1=C(C)C(=O)CC1  113%
5. COc1ccc2c(ccc[n+]2C)c1  110%
6. COc1ccc(/C=C\C(=O)/C=C/c2ccc(OC)cc2)cc1  109%
7. COC(=O)c1ccccc1C(=O)c1c(C)cc(C)cc1C  107%
8. CCCC(OC(C)=O)c1ccc2c(c1)OCO2 (stereo not given)  104%
9. O=c1[nH]c(=O)c2cc(Cl)cc(Cl)c2[nH]1  104%
10. Cc1ccc(NCN2C(=O)c3ccccc3C2=O)c(C)n1  102%
11. CC1(C)C2CCC1(C)C1(C2)OCCS1 (stereo not given)  102%
12. N#Cc1ccc2nc[nH]c2c1  101%
13. CC(=O)N(C)N=Nc1ccc(C)cc1  100%
14. CC(=O)N(C(C)=O)c1ccc(C)cc1  99.5%
15. CC(C)(CC(=O)O)CC(=O)O  96.6%
16. CCCC(=O)CC(=O)c1ccccc1  95.6%
17. CS(=O)(=O)c1ccc(/C=C\C(=O)O)cc1  94%
18. O=C(O)c1ccc(OCc2ccccc2)cc1  93.2%
19. O=S(=O)(O)c1ccc(O)c(C2CCCCC2)c1  93.2%
20. CC(C)OCC(CCl)OC(=O)Nc1ccccc1 (stereo not given)  89.5%
21. C/C(O)=C(/C=N\C(=S)Nc1ccc(S(=O)(=O)Nc2nccs2)cc1)C(=O)Nc1ccccc1C  87.5%
22. NNC(=O)c1ccccc1N  86.4%
23. CC(C)N(CCCC#N)C(C)C  85.8%
24. O=C(c1cccc(C(=O)c2ccc3c4c(cccc24)C(=O)N(c2ccccc2)C3=O)c1)c1ccc2c3c(cccc13)C(=O)N(c1ccccc1)C2=O  85.5%
25. CCNCC(C)(C)O  84.4%
26. O=C1CSc2ccccc2N1  83.9%
27. CC1(C)OC2C(CO)OC(n3ccc(=O)[nH]c3=O)C2O1 (stereo not given)  82.8%
28. COC1CC(OC(=O)c2ccc([N+](=O)[O-])cc2)C(COC(=O)c2ccc([N+](=O)[O-])cc2)O1 (stereo not given)  82.8%
29. Nc1ccc(F)c(Cl)c1F  80%
30. S=C=Nc1ccc2ccccc2c1  79%
31. Cc1ccc2nc(-c3ccc(N=Cc4ccccc4O)cc3)sc2c1  78.1%
32. Cc1nc(O)cc(=O)[nH]1  76.3%
33. Cc1cc2c3ccc(C)[n+](C)c3ccc2n1C  44.4%
34. CCOC(=O)N[C@H]1CCc2cc(OC)c(OC)c(OC)c2-c2ccc(SC)c(=O)cc21  29.4%
35. CN1CCCN(C(c2ccccc2)c2ccc(Br)cc2)CC1 (stereo not given)  25.8%
36. Cc1cc(Nc2ccc3c(c2)OCO3)c2cc3c(cc2n1)OCO3  10.4%

In the case of `FC(F)(F)c1cc(NC2=NCCN=C(Nc3cc(C(F)(F)F)cc(C(F)(F)F)c3)SS2)cc(C(F)(F)F)c1`, the growth is reported as 0.524% (active).
`C=C(c1ccc(N(C)C)cc1)c1ccc(N(C)C)cc1` was tested, and the growth was -2.12% (active).
For `Nc1cc2c(cc1Cl)C(=O)c1ccccc1C2=O`, the growth was -1.69% (active).
In the case of `CC(=O)NC(CCc1ccc(Cl)c(Cl)c1)c1cccc(O)c(=O)c1` (stereo not given), the growth is reported as 4.89% (active).
